The full list was thinned out, with hits kept by preference.
IL-1B inflam inh – blocks inflammasome-driven IL-1 beta release; THP-1 LPS/ATP IL-1B secretion, AlphaLISA, 16 h; stronger effect = lower value; activity change, % at 57.5 µM; 4.7% of 360,000 active; in the data active means activity change below about -50%; inconclusive means mostly about -30% to -49%
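Secreted IL-1B measured by AlphaLISA bead assay after 16 h compound exposure of THP-1 cells; compounds (final up to 57.5 uM) added 1 h before LPS (250 ng/mL) and ATP (1.25 mM) stimulation; lower signal means less secretion.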
12-LOX inh – inhibitors of human 12S-lipoxygenase ALOX12; Potency, µM (doses to about 108 µM), for inactives: top-dose activity change, negative = inhibition, usual class: inhibitors; P18054; 1.1% of 580,000 active; purified 12hLO, xylenol orange hydroperoxide absorbance; further: potency means the concentration at half of the fitted maximal effect
Target sequence (P18054 whole entry, looked up): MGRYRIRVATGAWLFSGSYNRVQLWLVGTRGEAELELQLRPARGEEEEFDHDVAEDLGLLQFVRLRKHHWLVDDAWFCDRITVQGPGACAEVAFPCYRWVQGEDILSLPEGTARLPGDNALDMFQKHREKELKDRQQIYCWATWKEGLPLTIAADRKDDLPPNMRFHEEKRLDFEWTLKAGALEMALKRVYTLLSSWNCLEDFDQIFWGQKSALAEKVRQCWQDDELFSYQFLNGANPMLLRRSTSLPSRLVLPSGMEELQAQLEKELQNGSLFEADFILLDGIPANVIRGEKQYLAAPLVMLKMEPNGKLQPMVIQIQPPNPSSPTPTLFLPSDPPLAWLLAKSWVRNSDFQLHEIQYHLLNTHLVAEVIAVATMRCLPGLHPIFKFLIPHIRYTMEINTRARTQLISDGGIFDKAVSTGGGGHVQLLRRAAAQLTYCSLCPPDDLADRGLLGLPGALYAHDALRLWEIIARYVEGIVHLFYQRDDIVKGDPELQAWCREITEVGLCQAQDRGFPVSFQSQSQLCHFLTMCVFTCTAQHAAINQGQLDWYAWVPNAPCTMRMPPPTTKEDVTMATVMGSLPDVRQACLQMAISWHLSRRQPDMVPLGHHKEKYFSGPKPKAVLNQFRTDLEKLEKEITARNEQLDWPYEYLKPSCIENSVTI
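Purified human 12hLO (150 nM final) in 25 mM Hepes, 0.01% Triton X-100, pH 7.0 was preincubated 15 min at room temperature with compound. Then 40 uM arachidonic acid was added, 30 min. Hydroperoxide was read by Fe-XO absorbance ratio 573/405 nm.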
DT40 TDP1 CPT – growth inhibition of DT40 Tdp1-/-;hTDP1 cells with camptothecin (screen for TDP1 inhibitors); 12% of 420,000 active; Potency, µM (titrated, usually from 46.2 µM), without a hit: top-dose activity change, negative = growth inhibition, usual class: inhibitors; AID 686979; chicken DT40 Tdp1-/-;hTDP1 cells + 20 nM CPT, ATP luminescence, 48 h; further: potency means the concentration at half of the fitted maximal effect; nearly all actives have a fitted effect of over 55% in size
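Cell growth measured by CellTiter-Glo luminescence after a minimum 48 h, 37 C compound exposure with 20 nM CPT in Tdp1-knockout DT40 cells stably expressing hTDP1, seeded 400/well; qHTS titration format.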
HT1080NT lethal – kills 2HG-producing HT-1080-NT fibrosarcoma cells; Potency, µM (doses to about 46.1 µM), for inactives: top-dose activity, negative = less viability, usual class: cytotoxic; 1.6% of 360,000 active; HT-1080-NT fibrosarcoma viability, CellTiter-Glo ATP luminescence, 48 h;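 further: NT is the 2HG producing partner of a matched IDH1 knockdown line; potency means the concentration at half of the fitted maximal effect; 0% = DMSO-treated cells and -100% = media-only wells without cells; nearly all actives have a fitted effect of over 55% in size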
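Fibrosarcoma NT cells, 750 per well in 5% FBS RPMI, were exposed to compound for 48 hours. Viability: CellTiter-Glo luminescence.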
HT1080 IDH1KD tx – kills HT-1080 cells with IDH1 knockdown; Potency, µM (series often up to 46.1 µM), inactives show at the highest dose activity, negative = toxicity, hits mostly cytotoxic; AID 686971; 2% of 360,000 active; HT-1080 IDH1 knockdown viability, ATP luminescence, 48 h;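 further: potency means the concentration at half of the fitted maximal effect; 0% = DMSO wells and -100% = cell-free medium wells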
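Assay cells: HT-1080 with IDH1 knockdown, 750 per well, RPMI/5% FBS. Exposure: 48 h at 37 °C following 2 h pre-incubation. Read: CellTiter-Glo luminescence; fitted concentration-response, curve class assigned.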
DT40 TDP1 no CPT – qHTS for Inhibitors of human tyrosyl-DNA phosphodiesterase 1 (TDP1): qHTS in cells in absence of CPT; AID 686978, 2013; Potency, µM (top dose mostly 46.2 µM), inactives show at the highest dose activity change, negative = growth inhibition, usual class: inhibitors; 15% of 420,000 active; DT40 Tdp1-/- hTDP1 cells, no CPT, ATP luminescence, 48 h; further: potency means the concentration at half of the fitted maximal effect; nearly all actives have a fitted effect of over 55% in size
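Growth kinetics read by CellTiter-Glo luminescence after ≥48 hr at 37 °C. Cells: DT40 Tdp1-/- stably carrying human TDP1, 400 per well, compound exposure in the absence of CPT (DMSO vehicle).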
Starred values were filed as active, the others as inactive; i = inactive; ? = inconclusive; . = not tested or not shown. Unless noted, the call rests on the fitted dose curve; in most records, active means well fitted curve in the direction sought with a large enough effect; inconclusive means small, poorly fitted or top-dose-only effect, or another doubt; inactive means no such curve, though single readings can be large; an effect the other way counts as inactive or inconclusive. Unless noted, on the % scale 0 is the no-effect control and ±100 the full control effect.

SMILES	IL-1B inflam inh	12-LOX inh	DT40 TDP1 CPT	HT1080NT lethal	HT1080 IDH1KD tx	DT40 TDP1 no CPT
CN1CCC(N(C)C(=O)/C=C/c2cn(-c3ccccc3)nc2-c2cccs2)CC1	-91*	37%	?	26µM*	18µM*	23µM*
Nc1ccc2c(=O)[nH][nH]c(=O)c2c1	-10	-6%	-19%	16%	21%	-20%
Cc1ccc(Cl)cc1N1CCN(CCCNC(=O)C2COc3ccccc3C2)CC1 (stereo not given)	.	2%	3.3µM*	.	.	3.7µM*
CCOC(=O)c1cc(-c2ccc(C)cc2)n(CCC(=O)NCCc2ccc(C)cc2)c1C	.	0%	?	.	.	18µM*
CCOC(=O)c1cnc2ccc(OCC)cc2c1Nc1cccc(C(=O)OC)c1	.	11%	.	.	.	.
O=C(Cn1c(=O)n2ncnc2c2c3c(sc21)CCCC3)c1ccccc1	-4	-5%	23µM*	4%	-2%	?
Cc1ccccc1NC(=O)CSc1nc(N)c2c3c(sc2n1)CSC(C)(C)C3	13	-28%	23µM*	?	?	?
C=CCNc1nc(-c2ccc(O)c(C(N)=O)c2)cs1	-7	-119%	13µM*	1%	3%	18µM*
COc1ccc(OCc2cc(C(=O)N3CCC(c4ccccc4)CC3)no2)c(Cl)c1	i	1%	-27%	-5%	-4%	?
Cc1c(C(=O)N(C)c2ccccc2)nnn1-c1cccc(Cl)c1	.	-3%	.	.	.	.
COC(=O)C(C(C)C)N(Cc1cc(OC)cc(OC)c1)S(=O)(=O)CCl (stereo not given)	16	-15%	16µM*	6%	3%	21µM*
O=C(NNC(=S)Nc1ccccc1)c1ccc(F)cc1	.	3%	.	.	.	.
COc1ccccc1OCC(=O)NCC1(N2CCOCC2)CCCCC1	.	3%	?	.	.	-56%
O=C1CN(C(=O)CN2C(=O)NC(c3ccccc3)(c3ccccc3)C2=O)c2ccccc2N1	-19	3%	-28%	0%	-3%	-16%
CCOc1ccccc1NC(=O)c1c(NC(=O)COc2ccccc2)sc2c1CCCCC2	.	0%	2.1µM*	.	.	2.1µM*
CCCOc1ccc(F)cc1-c1cc(C(=O)NCCOC)[nH]n1	-1	-17%	-20%	?	25%	-26%
CNCc1cc2ccc(C)cc2[nH]c1=O	21	6%	16µM*	0%	-1%	?
COc1ccccc1-n1cc(C(=O)NC[C@@H]2C[C@H](F)CN2)cn1	.	62%	.	.	.	.
CC(=O)NC(Cc1ccc(F)c(F)c1)C(=O)NC1CCN(C(=O)c2ccc(Cl)cc2)CC1 (stereo not given)	-6	1%	-1%	1%	0%	-12%
C=C[C@]1(C)C[C@@H](OC(=O)CSC(C)(C)CNC(=O)[C@H](N)C(C)C)[C@]2(C)[C@H](C)CC[C@]3(CCC(=O)[C@H]32)[C@@H](C)[C@@H]1O	.	.	0.24µM*	.	.	0.27µM*
CCN1CCN(C(=O)CS(=O)(=O)Cc2nc(-c3cccc(OC)c3)oc2C)CC1	-15	-7%	-15%	0%	1%	11%
COc1cccc(-c2nnc3n2N=C(C(C)(C)C)CS3)c1	-93*	-19%	16µM*	?	?	9.2µM*
CCOC(=O)NC(=O)CSc1nc(-c2ccc(C)c(C)c2)cn1-c1ccccc1	-61*	9%	?	-10%	-13%	?
CCOc1ccc(-c2nnc3ccc(SCC(=O)Nc4nc5ccc(C)cc5s4)nn23)cc1	33	-24%	?	-1%	9%	26µM*
CC1=CCC2C(=O)N(c3cccc(C(=O)N(C)C4CCCCC4)c3)C(=O)C2C1 (stereo not given)	-21	4%	-29%	5%	1%	-25%
SMILES	IL-1B inflam inh	12-LOX inh	DT40 TDP1 CPT	HT1080NT lethal	HT1080 IDH1KD tx	DT40 TDP1 no CPT
Cc1ccsc1/C=C/C1=Cc2c(sc(N)c2C#N)C(C)(C)C1	.	18µM*	.	.	.	.
COCCNC(=O)Cc1cccn1-c1ccc(F)cc1	.	0%	.	.	.	.
Cc1c(O)nc(SC2CC(=O)N(c3cc(Cl)cc(Cl)c3)C2=O)[nH]c1=O (stereo not given)	11	5.6µM*	12%	20%	18%	-6%
C[C@H]1CN([C@@H](C)CO)S(=O)(=O)c2ccc(Br)cc2O[C@H]1CN(C)S(=O)(=O)c1ccccc1	8	2%	16µM*	-10%	-7%	16µM*
COc1ccc(O)c(C(=O)c2cc(C(=O)NCCc3ccccc3)c(=O)n(CCc3ccccc3)c2)c1	-14	-19%	18µM*	3%	1%	15µM*
Cc1ccc(C(=O)O/N=C(\N)c2ccccn2)c(Cl)c1	-3	24%	?	16µM*	?	?
CCN(c1ccccc1)S(=O)(=O)c1ccc(OC)c(NC(=O)C2CCC2)c1	-5	260%	?	-11%	?	?
COCCNc1oc(-c2ccc(Cl)cc2)nc1C#N	-56*	?	1%	1%	0%	-4%
CCOc1ccc(S(=O)(=O)N2CCN(C(=O)[C@H](C)NC(N)=O)CC2)cc1	.	43%	.	.	.	.
CC(=O)c1cccc(NC(=O)CC2(C(=O)O)CCCCC2)c1	.	1%	.	.	.	.
CCCSc1ccc([C@@H]2[C@@H]3C(=O)N(C)C(=O)[C@@H]3[C@]3(C(=O)OC)CCCCN23)cc1OC	-3	?	?	-1%	2%	23µM*

High-throughput results deposited in PubChem BioAssay by National Center for Advancing Translational Sciences (NCATS).
